Laboratory results reported in PubChem BioAssay AID493240 (Broad Institute, 2011).
Among all 1,300 compounds or so, about 270 (21%) were called active. No rule for the calls is given here. These entries were drawn from the full list. Results with a measured potency or affinity are listed apart.

Experiment: cytotoxicity in parental SK-MEL-5 melanoma cells – cell-based, CellTiter-Glo, cherry-picked, set 3, orthogonal assay for MITF inhibitor project, dose response (AID 493240)
Settings: SK-MEL-5 viability, ATP luminescence (CellTiter-Glo), 24 h; series mostly up to 35 µM

Structure (SMILES)	outcome
CCN1CCN(/C=N/c2nc3c(s2)CCCC3)CC1	inactive
Oc1ccc(-c2nnc(SCC3CCCCC3)o2)cc1	inactive
CC(=NNC(=S)N1CCN(c2ccccn2)CC1)c1nccs1	inactive
COc1ccc(C(=O)CN2Cc3ccccc3C2=N)cc1	inactive
O=C1CN(c2ccccc2)C(=S)N1C(=O)c1ccc(Br)cc1	inactive
O=C(COC(=O)CCN1C(=O)/C(=C\C=C\c2ccccc2)SC1=S)Nc1cc(F)ccc1F	inactive
COc1cc(C(=O)Oc2c(CN3CCOCC3)cc(Cl)c3cccnc23)cc(OC)c1OC	inactive
C/C(=N\NC(=O)COc1ccccc1-c1ccccc1)c1ccccn1	inactive
CCOC(=O)COc1ccc2ccccc2c1/C=C/[N+](=O)[O-]	inactive
O=C(/C=C/c1ccc([N+](=O)[O-])s1)N1CCCCC1	inactive
O=C(Nc1ccc(Cl)cc1)N1CC=CCC1	inactive
NC(=O)c1c(NC(=O)c2cccnc2)sc2c1CCCCC2	inactive
O=C(N/N=C/c1cc([N+](=O)[O-])ccc1N1CCNCC1)c1ccc([N+](=O)[O-])cc1	inactive
OCC1CCCC(n2cnc3c(=S)nc[nH]c32)O1 (configuration not stated)	inactive
CN(C)CCNC(=O)COc1ccc(C23CC4CC(CC(C4)C2)C3)cc1	inactive
O=C(CSc1ccc(Cl)cc1)NC1CCCC1	inactive
Cc1cc(C=C2C(=O)c3ccccc3C2=O)c(C)n1-c1ccccc1	inactive
N#CC1=C(c2ccccc2)/C(=C/c2ccccc2)OC1=O	inactive
Cc1ccccc1-n1ncc2c([N+](=O)[O-])cc([N+](=O)[O-])cc21	inactive
Cc1cc2oc(=O)cc(C)c2cc1NC(=O)CCC(=O)O	inactive
Cn1c(SC2=CS(=O)(=O)c3ccccc32)nc2ccccc21	inactive
COc1ccc(C(=O)NC(=O)Nc2cc(C)ccn2)cc1	inactive
Cc1cnn(C(=S)NCCc2ccccc2)c1	inactive
Cc1cc(NCCCn2ccnc2)n2ncc(-c3ccccc3)c2n1	inactive

Structure (SMILES)	outcome
CC(=O)c1ccc(N/C=C/C(=O)c2ccc(Br)cc2)cc1	inactive
COc1ccc(C(=O)N/N=C/c2cc(Br)ccc2O)cc1OC	inactive
CCOc1cc(/C=C(/C#N)c2ccc(Cl)cc2)cc(Cl)c1OCC(=O)O	inactive
O=[N+]([O-])c1ccc(N/N=C/C=C/c2ccco2)cc1	inactive
CCC(=O)N1CCN(c2ccc(NC(=O)c3ccc([N+](=O)[O-])o3)cc2)CC1	inactive
Cc1ccccc1C(=O)N1CCN(c2ccc(NC(=O)c3ccc([N+](=O)[O-])o3)cc2)CC1	inactive
CS(=O)(=O)N1CCN(c2ccc(NC(=O)c3ccc([N+](=O)[O-])o3)cc2)CC1	inactive
O=C(Nc1ccc(N2CCN(C(=O)c3ccc(Cl)cc3)CC2)cc1)c1ccc([N+](=O)[O-])o1	inactive
CC(C)(C)c1ccc(C(=O)Nc2ccc(CC(=O)O)cc2)o1	inactive
Cn1c(COc2ccccc2Br)nc2ccccc21	inactive
C[C@H]1CCC[C@]2(C)C[C@H]3OC(=O)C(CN4CCCCCC4)[C@H]3C=C12 (some centres not stated)	inactive
COc1ccc(NC(=O)c2cc3ccccc3[nH]2)cc1	inactive
O=C(NCc1ccco1)c1ccc(COCC(F)(F)F)cc1	inactive
COc1cc2nc(SCC(=O)NCc3ccco3)n(Cc3ccc(Cl)cc3)c(=O)c2cc1OC	inactive
CCN(C(=O)c1ccco1)c1nc(-c2ccc(OC)cc2)cs1	inactive
CCOCCCNC(=O)/C(C#N)=C/c1ccc([N+](=O)[O-])o1	inactive
CC1CC(C)CN(C(=O)/C=C/c2ccc([N+](=O)[O-])s2)C1 (configuration not stated)	inactive
COc1ccc(C(=O)CCNc2ccc(F)cc2)cc1	inactive
COc1ccc(C(=O)C(CN2CCOCC2)c2ccccc2)cc1 (configuration not stated)	inactive
COc1ccc(C(=O)C(CN2CCCC2)c2ccccc2)cc1 (configuration not stated)	inactive
CCNC(=O)CC1C(=O)N(c2ccc(F)cc2)C(=O)N1CCc1ccc(OC)cc1 (configuration not stated)	inactive
CC(C)(C)c1ccc(-c2cc(N)n[nH]2)cc1	inactive
O=C(Nc1ccc(Cl)cc1)C1C2CCCCC21 (configuration not stated)	inactive
CCOC(=O)N1C(=O)[C@@](CC)(c2ccccc2)N1C(=O)OCC	inactive

Structure (SMILES)	outcome
O=S1(=O)CCC(NC(=S)SCc2ccccc2Br)C1 (configuration not stated)	inactive
O=C(CSCC(=O)Nc1ccccc1)N/N=C/c1c(O)ccc2ccccc12	inactive
CCOC(=O)c1cn2nc(Oc3ccccc3)ccc2n1	inactive
COc1ccc(/C=C2\SC(=S)N(CCCC(=O)NNC(=O)c3ccccc3O)C2=O)cc1	inactive
CN(C)CCNc1ccc2nnn3c4ccc(O)cc4c(=O)c1c23	inactive
O=C(Nc1ccccc1Cl)Nc1cccc2cccnc12	inactive
COc1ccc2oc(=N)c(C(=O)Nc3ccccc3Cl)cc2c1	inactive
Cc1cc(C(=O)Nc2cccc(C(=O)O)c2)oc1C	inactive
CCSc1nc2c(cnn2-c2ccccc2)c(=O)n1N	inactive
O=C(O)c1cccc(N/N=C/c2ccc(OC(F)(F)F)cc2)c1	inactive
COc1cc(C2C(C#N)=C(N)Oc3cc4c(cc32)OCO4)cc(OC)c1OC (configuration not stated)	inactive
Clc1ccc(-c2c[n+](Cc3cccc(Cl)c3)c3n2CCC3)cc1	inactive
O=C(C[n+]1cc(-c2ccc(F)cc2)n2c1CCC2)c1cccs1	inactive
Nc1ccc(-c2nc3c(Cl)cc(N)cc3[nH]2)cc1	inactive
C=CCSC(=S)NC1CCS(=O)(=O)C1 (configuration not stated)	inactive
C/C(=N\NC(=O)C(C)Oc1ccc([N+](=O)[O-])cc1)c1ccccn1 (configuration not stated)	inactive
O=C(/C=C/c1ccc([N+](=O)[O-])s1)N1CCCC1	inactive
COc1ccc(NC(=O)c2cc(F)cc(F)c2)cc1Cl	inactive
COc1ccc(C(=O)Nc2ccc3ccccc3c2)cc1OC	inactive
COc1ccc(NC(=O)c2scc(S(=O)(=O)C(C)C)c2N)cc1	inactive
O=C(/C=C/c1ccccc1)Nc1cccc(C(=O)O)c1	inactive
O=C(Nc1ccccc1F)c1ccc2c(c1)OCO2	inactive
Cc1cccc(OCC(=O)Nc2cccc(O)c2)c1	inactive
CC1(C)Cc2c(sc(NC(=O)Nc3ccccc3)c2C(N)=O)CO1	inactive

Structure (SMILES)	outcome
COc1cccc(/C=N/Nc2nc3ccccc3[nH]2)c1OC	inactive
O=C(Nc1ccc(-c2cn3c(n2)SCC3)cc1)c1ccco1	inactive
NNC(=O)c1cc2ccccc2cc1O	inactive
CN(CC(=O)N1CCCCCC1)S(=O)(=O)c1ccccc1	inactive
COC(=O)C1=C(CN2CCCc3ccccc32)NC(=O)NC1c1ccc(F)cc1 (configuration not stated)	inactive
O=Cc1ccc(N2Cc3ccccc3C2)cc1	inactive
Cc1ccc(C(=O)c2coc3ccc(O)c(Cl)c23)cc1	inactive
COCc1cc(C)nc2sc(C(=O)Nc3cccc(OC)c3)c(N)c12	inactive
COc1ccc(CNC(=O)CN2C(=O)C3C4C=CC(C4)C3C2=O)cc1 (configuration not stated)	inactive
CN(C)CC1CC/C(=C\c2ccc(O)cc2)C1=O (configuration not stated)	inactive
Cc1cc(NC(=O)c2ccc(Cl)cc2Cl)no1	inactive
N/C(=N\OC(=O)c1ccncc1)c1cccc([N+](=O)[O-])c1	inactive
O=[N+]([O-])/C=C\c1ccc(N2CCOCC2)cc1	inactive
COc1cccc2sc(N3CCN(C(=O)c4ccc([N+](=O)[O-])o4)CC3)nc12	inactive
Oc1c(Cl)cc(Cl)cc1/C=N/Nc1ncc(Br)cn1	inactive
O=C(Cc1cccs1)NCc1ccc(Cl)cc1Cl	inactive
c1ccc(OCc2nc3ccccc3[nH]2)cc1	inactive
CC(=O)c1c(C)[nH]c(C(=O)Nc2ccc(C)c(C)c2)c1C	inactive
BrC(=C\c1ccccc1)/C=N/n1cnnc1	inactive
Nc1nc2ccccc2n1/N=C/c1ccc(-c2ccccc2)o1	inactive
CN(C(=O)/C=C/c1ccc([N+](=O)[O-])s1)c1ccccc1	inactive
Cc1cc2ncn(/N=C/c3ccc([N+](=O)[O-])o3)c2cc1C	inactive
O=[N+]([O-])c1ccc(/C=N/n2c(CO)nc3ccccc32)s1	inactive
Cc1ccc(C)c(-n2c3nc(=O)[nH]c(=O)c-3cc3cc([N+](=O)[O-])ccc32)c1	inactive

Structure (SMILES)	outcome
O=C(Nc1ccc(F)c(Cl)c1)c1ccc2c(c1)OCO2	inactive
COc1ccccc1N1CCN(/N=C\c2ccccc2)CC1	inactive
CC(C)(C)N=Cc1cc(-c2ccccc2)sc1O	inactive
N#Cc1ccc(-c2cccnc2)nc1SCC(=O)c1ccccc1	inactive
COc1ccc(C(=O)Nc2nc3ccc(OC)cc3s2)cc1	inactive
CC(=C/c1ccco1)/C=N/N1CCN(c2ccccc2)CC1	inactive
CCCN(CC(=O)Nc1ccccc1C)C(=O)CCl	inactive
Cc1nc(-c2ccccn2)sc1C(=O)Nc1ccc(F)cc1F	inactive
COc1ccc(N/C=C\C(=O)c2ccc3ccccc3c2)cc1	inactive
CC(=O)Nc1cccc2c1Cc1ccccc1-2	inactive
Cc1c(NC(=O)c2ccc([N+](=O)[O-])o2)cccc1-c1nc2ncccc2o1	inactive
CCN(CC)S(=O)(=O)c1cccc(C(=O)N/N=C(\C)c2ccc(O)cc2O)c1	inactive
CCCCCCN1C=CC(=C2C(=O)c3ccccc3C2=O)C=C1	inactive
CC(C)CC(=O)NC(c1cccs1)c1ccc2cccnc2c1O (configuration not stated)	inactive
O=C(/C=C/c1ccccc1Cl)NC1CCCCC1	inactive
COc1ccc(/C=C/C(=O)NC(=S)N2CCN(c3ccccc3OC)CC2)cc1	inactive
COCCN(C(=O)CCl)C(C(=O)NC1CCCCC1)c1ccccc1C (configuration not stated)	inactive
COCCn1c(C)cc(C(=O)CSc2nnc(C)s2)c1C	inactive
c1ccc(CSc2nnc(-c3ccco3)n2Cc2ccco2)cc1	inactive
N#Cc1c(NC(=O)CSc2ncn[nH]2)sc2c1CCCC2	inactive
COc1ccc(-c2cc(-c3ccc(OC)c(OC)c3)n[nH]2)c(O)c1	inactive
